# Screening results deposited in PubChem by Broad Institute.
# Hits are enriched below; roughly 4% of the tested compounds scored in any of these assays.
# Statin myotox sup: protects C2C12 myotubes from simvastatin toxicity; rescue of ATP level, % at 7.49 µM; 0.78% of 330,000 active; ATP luminescence, 48 h; scaled: DMSO 0, geranylgeraniol control 100;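 active = mean ATP rescue above about 67%, or every replicate alone reaching that limit, limit read from the data, passing the limit was not always enough; inconclusive = no clear call, values can overlap the other calls; inactive = mean under the limit and some replicate under it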;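 note: myotubes were challenged with 10 µM simvastatin during compound exposure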
# EBV LMP1 NFkB: Epstein-Barr LMP1 NF-kappaB reporter inhibition. LMP1-induced NF-kappaB luciferase reporter cells, luminescence. 0.69% of 350,000 active. AID 504558. inhibition, % at 12.5 µM; in the data active = inhibition above about 41%; inconclusive = no clear call, values can overlap the other calls
# MITF TRPM1 HTS: increases MITF-driven TRPM1 promoter luciferase signal | SK-MEL-5 TRPM1-promoter luciferase, 24 h; % of positive control, neutral wells = 0 | activation, % at 12.5 µM | 0.75% of 300,000 active | AID 588334;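 active = mean activation of at least 80% with every replicate also reaching 80%; inconclusive = mean reaches 80% but some replicate falls short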
# Wnt act: Wnt/beta-catenin pathway activation; activation, % at 9.35 µM; 1.2% of 300,000 active; AID 743398; Wnt/beta-catenin reporter cell assay, activator, plate reader; in the data active = activation above about 30%, passing the limit was not always enough; inconclusive = no clear call, values can overlap the other calls
# esBAF inh: blocks esBAF chromatin remodeling in mouse ES cells. reporter increase, % at 12.5 µM. 2% of 350,000 active. Bmi1-luciferase knock-in reporter, 24 h; 100% = twice the neutral-well signal; in the data active = activation above about 40%; inconclusive = no clear call, values can overlap the other calls;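 note: a rise in the Bmi1 reporter signal indicates esBAF inhibition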
# TRPM1 prom inh: reduces MITF-dependent TRPM1 promoter luciferase signal | 0.83% of 330,000 active | inhibition, % at 12.5 µM | SK-MEL-5 TRPM1 promoter luciferase, 24 h;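 active = mean inhibition across replicates of 60% or more, whatever share of single replicates reaches that level; inconclusive = some that reach 60%, reason not given; inactive = mean inhibition across replicates below 60%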
# Hits are given with their value; 0 = inactive; ? = inconclusive; - = not tested or not shown; ! = a repeat was not active.
SMILES,Statin myotox sup,EBV LMP1 NFkB,MITF TRPM1 HTS,Wnt act,esBAF inh,TRPM1 prom inh
COc1ccc(C(=O)c2ccc(Cl)cc2)cc1,0,0,-,0,45.8,0
CN=C1SC(CC(=O)Nc2ccccc2F)C(=O)N1/N=C/c1ccc(O)c(OC)c1 (stereo not drawn),-,0,0,0,-,0
CCCCC(=O)N1CCCC(c2nc(-c3cccc(OC)c3)no2)C1 (stereo not drawn),0,0,0,0,0,0
NS(=O)(=O)c1ccc(CCNC(=O)C2COc3ccccc3O2)cc1 (stereo not drawn),0,0,-,0,0,0
Cc1nnc(NC(=O)CSc2nnc(Cc3cccn3C)n2CCc2ccccc2)s1,0,65.8,0,0,0,0
c1ccc(Nc2nc(-c3cccnc3)cs2)nc1,-,0,0,-,-,0
CCC(CC)N1CCN(CCc2ccccc2)C(CCO)C1 (stereo not drawn),0,0,0,0,0,0
O=C(Nc1ccccc1Cl)NC1(C(=O)N2CCCCC2)CCCCC1,101,0,0,-,0,0
O=[N+]([O-])c1cccc(NC(=S)N2CCOCC2)c1,-,0,0,0,-,0
Cc1cc(OCc2cc(C(=O)N3CCN(C)C(=O)[C@@H]3C)no2)cc(C)c1Cl,0,0,0,0,0,0
COc1ccc(C)cc1NC(=O)C(c1ccccc1)N1CCN(CC(=O)N2CCOCC2)CC1 (stereo not drawn),0,0,0,0,0,0
CN(C)C(=O)c1cn(CCC#N)nc1-c1ccc2ccccc2c1,0,0,0,0,0,0
CCN(C[C@H]1[C@H](c2ccccc2)[C@@H](CO)N1CC1CC1)C(=O)c1ccccn1,0,-,-,-,0,-
Cc1ccc(NC(=S)Nc2cc(C)on2)cc1,0,-,-,49,0,-
CCN1C(=NCCc2ccccn2)N[C@@H](c2cccc(F)c2)C(C(=O)OC)=C1C,0,0,0,0,0,0
CC(C)c1ccc(/C=N/NC(=O)c2ccccc2Cl)cc1,-,0,0,0,-,0
O=[N+]([O-])c1ccc2nc(/C=C/c3ccc(Cl)cc3)[nH]c2c1,0,0,0,0,47,0
CCCC(=O)Nc1ccc(S(=O)(=O)N2CCC(c3nc4ccccc4[nH]3)CC2)cc1,0,0,0,0,0,0
CCC(=O)Nc1sc(C(=O)OC)c(C)c1C(=O)OC,0,0,0,0,0,0
O=C(Cc1ccc(Br)cc1)Nc1nc2ccccc2[nH]1,0,0,0,0,0,0
COc1ccc(Nc2nc(N)c3ccccc3n2)c(OC)c1,0,0,89,0,0,0
Cc1cc(C)c2sc(NC(=O)C3CC3)nc2c1,0,48,0,0,?,0
COc1ccccc1CNC(=O)C[C@@H]1CC[C@@H](NC(C)=O)[C@H](CO)O1,0,-,-,-,0,-
Cc1cc(Sc2nc(N)ncc2[N+](=O)[O-])ncn1,0,0,0,0,0,0
COc1ccc(C(=O)N/N=C/c2ccc3cccc(OCc4ccccc4)c3n2)cc1,0,0,0,0,64,0
SMILES,Statin myotox sup,EBV LMP1 NFkB,MITF TRPM1 HTS,Wnt act,esBAF inh,TRPM1 prom inh
Cc1ccc(S(=O)(=O)c2ccc(C)cc2)cc1,0,0,0,0,0,0
C/C(Cc1ccccc1)=N\NC(=O)CNC(=O)c1cccc(Cl)c1,-,0,0,33,-,0
Cc1c(C#N)c2ccccc2n1CC(=O)N1CCc2ccccc2C1,0,0,0,0,0,0
Cc1ccc(S(=O)(=O)Nc2ccc3c(c2)CC(=O)N([C@@H](C)CO)C[C@H](C)[C@H](CN(C)Cc2ccc(Cl)c(Cl)c2)O3)cc1,0,-,-,-,0,-
O=C(c1ccc(C(F)(F)F)cc1)C1CCCN(C(=O)CN2CCCC2=O)C1 (stereo not drawn),0,0,0,0,0,0
CCc1ccc(NC(=O)c2cc(-c3cccs3)on2)cc1,0,0,94,0,0,0
O=C(OCc1cc(=O)n2ccsc2n1)c1ccccc1O,0,0,?,0,74,0
O=C(NC1CCN(Cc2ccccc2)CC1)c1ccc(Cn2c(=S)[nH]c3ccc(N4CCOCC4)cc3c2=O)cc1,0,0,81,0,0,0
Cc1nc(C)c(-c2csc(NCc3ccco3)n2)s1,0,0,0,0,62,0
Cc1ccc(C(=O)N/N=C/c2ccoc2)cc1C,0,0,0,0,50,0
CCCc1cc(C(=O)Nc2cc(Br)ccc2O)no1,0,0,-,0,56.6,-
Cc1ccc(C(=O)N/C(=C\c2ccc3c(c2)OCO3)C(=O)N2CCOCC2)cc1,0,0,0,0,0,0
Cc1ccc(NC(=O)c2ccccc2)cc1,0,0,-,-,?,0
